The source of these data is PubChem BioAssay (NCATS).

SMILES strings stand for the structures. Inconclusive results are not listed. Calls of active or inactive are those of the source. The call rests on the fitted dose curve; in most records, active means well fitted inhibition curve with a large enough effect; inconclusive means small, poorly fitted or top-dose-only effect; inactive means flat fitted curve, though single readings scatter.

The test deals with CRL-7250. Kind of test: qHTS assay to identify novel small-molecules to repurpose for Merkel cell carcinoma treatment (AID 1296009). Further: nearly all actives have a fitted effect of over 60% in size. Particulars: MCC and control cell lines, CellTiter-Glo viability, 72 h; at 44.8 µM (top of the series) unless noted. In outline:
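Cell viability measured by CellTiter-Glo following 72 hr compound treatment at 37 degree celsius, with NPC and MIPE libraries tested in 8- and 11-point concentration series.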
(In general: In qHTS, concentration-response curves come from the screen itself.)
On to `S=P(N1CC1)(N1CC1)N1CC1`, for which the outcome is “inactive [at 92 µM]”.
The result for `NS(=O)(=O)c1cc(Cl)c(Cl)c(S(N)(=O)=O)c1` reads “inactive”; that for `CCN(CC)C(C)CN1c2ccccc2Sc2ccccc21` (stereo unspecified), “inactive”.
For `NC1CCN(c2nc3c(cc2F)c(=O)c(C(=O)O)cn3-c2ccc(F)cc2F)C1` (stereo unspecified), the molecule was called inactive.
As for `Cc1c(N(C)CS(=O)(=O)O)c(=O)n(-c2ccccc2)n1C`, the result was inactive.
As for `COc1cc(O)cc(O)c1`, the molecule was classed as inactive.
With `NC(CS)C(=O)O` (stereo unspecified), the outcome was inactive.
To `Nc1c[n+](N2CCOCC2)no1` belongs “inactive”.
With `C/C(=C(\CCO)SS/C(CCO)=C(\C)N(C=O)Cc1cnc(C)nc1N)N(C=O)Cc1cnc(C)nc1N`, the call was inactive.
With `C=CCc1ccc(O)c(OC)c1`, the call was inactive.
`CN(C)C(=O)COC(=O)Cc1ccc(OC(=O)c2ccc(N=C(N)N)cc2)cc1`: the result was inactive.
As to `Cc1cc(C(C#N)c2ccc(Cl)cc2)c(Cl)cc1NC(=O)c1cc(I)cc(I)c1O` (stereo unspecified), the molecule was called inactive.
Turning to `CC1(COc2ccc(CC3SC(=O)NC3=O)cc2)CCCCC1` (stereo unspecified), the call was inactive.
Consider `Oc1ccc(Cl)c2cccnc12`, for which the result was inactive.
As to `CCN(CC)CCNC(=O)c1ccc(N)cc1`, the molecule was classed as inactive.
For `CC[N+](CC)(CCNC(=O)C(=O)NCC[N+](CC)(CC)Cc1ccccc1Cl)Cc1ccccc1Cl`, the molecule was classed as inactive.
For `CC(C)(C)NCC(O)COc1ccc(NC(=O)NC2CCCCC2)cc1` (stereo unspecified), the molecule was called inactive.
Regarding `Cc1ccccc1OCC(O)CO` (stereo unspecified), the call was inactive.
Regarding `CC(C)(C)NCC(O)COc1cccc2c1C[C@H](O)[C@H](O)C2` (stereo partly specified), the result was inactive.
To `Nc1ccn([C@@H]2O[C@H](CO)[C@@H](O)C2O)c(=O)n1` (stereo partly specified) belongs “inactive”; to `O=C(O)Cc1ccc(OCCNC[C@H](O)c2ccccc2)cc1`, “inactive”.
`C=CCN1C[C@H](C(=O)N(CCCN(C)C)C(=O)NCC)C[C@@H]2c3cccc4[nH]cc(c34)C[C@H]21`: the outcome was inactive.
On to `C[C@](N)(Cc1ccc(O)cc1)C(=O)O`, for which the outcome was “inactive [at 4.96 µM]”.
As for `Cc1cnc(NC(=O)C2=C(O)c3ccccc3S(=O)(=O)N2C)s1`, the call was inactive.
Take `CCOC(=O)Oc1ccc(CCNC(=O)[C@H](CCSC)NC(C)=O)cc1OC(=O)OCC`: the result was inactive.
Take `CCCCCCCC/C=C/C(=O)O`: the call was inactive.
For `O=C(NCC1CCCCN1)c1cc(OCC(F)(F)F)ccc1OCC(F)(F)F` (stereo unspecified), the outcome was inactive.
The result for `CCN1CCCC1CNC(=O)c1cc(S(=O)(=O)CC)c(N)cc1OC` (stereo unspecified) reads “inactive”; that for `CCN1CCN(C(=O)N[C@@H](C(=O)N[C@@H]2C(=O)N3[C@@H]2SC(C)(C)[C@H]3C(=O)O)c2ccccc2)C(=O)C1=O`, “inactive”; that for `COc1ccc(C(=O)NCc2ccc(OCCN(C)C)cc2)cc1OC`, “inactive”.
For the molecule `O=C(OOC(=O)c1ccccc1)c1ccccc1`, the outcome was inactive.
To `O=C(O)Cn1c(=O)n(Cc2ccc(Br)cc2F)c(=O)c2ccc(Cl)cc21` belongs “inactive”; to `CC(C)NCC(O)c1ccc(NS(C)(=O)=O)cc1` (stereo unspecified), “inactive”.
For `COc1cc(OC)c(C(=O)CCCN2CCCC2)c(OC)c1`, the molecule was classed as inactive.
Take `O=P(O)(O)C(O)(Cn1ccnc1)P(=O)(O)O`: the outcome is “inactive [at 17.4 µM]”.
As for `COc1c2occc2c(OC)c2c(=O)cc(C)oc12`, the molecule was classed as inactive.
